# Activity calls are given as the source filed them.
# What was measured:
# [1] = system: Plasmodium falciparum Sir2 (PF13_0152, Sir2A); experiment: pfSir2 binders on small-molecule microarrays, primary screen, biochemical, small-molecule microarray, 635 nm fluorescence (AID 1098); conditions: small-molecule microarray binding, fluorescence 635 nm; higher = more signal;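 note: score merges spot fluorescence intensity with its signal-to-noise ratio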
# [2] = small-molecule microarray binders of probe aDKK1, primary screen, biochemical, biotinylated probe, 635/667 nm fluorescence (AID 1099); conditions: higher = more signal;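 note: score merges 667nm spot fluorescence with signal to noise across triplicate slides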
# [3] = small-molecule microarray binders of probe aCHRDL2, primary screen, biochemical, biotinylated probe, 635/667 nm fluorescence (AID 1100); conditions: higher = more signal
# [4] = splicing luciferase reporter signal modulators, primary screen, spliceosome inhibition project, cell-based, HEK293, splice +/- reporter (AID 1101); conditions: luminescence, 24 h, higher = more signal, called active from +8 up or from −8 down;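 note: HEK293 cells carrying a splicing-competent luciferase reporter gene; test concentration not given here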
# [5] = target: Fibroblast growth factor 10 (Homo sapiens) (UniProt O15520); experiment: FGF10 binders on small-molecule microarrays, primary screen, biochemical, small-molecule microarray, 635 nm fluorescence (AID 1102); conditions: FGF10 binding, fluorescence 635 nm, higher = more signal
# Fibroblast growth factor 10 (Homo sapiens), sequence (O15520 whole entry, looked up): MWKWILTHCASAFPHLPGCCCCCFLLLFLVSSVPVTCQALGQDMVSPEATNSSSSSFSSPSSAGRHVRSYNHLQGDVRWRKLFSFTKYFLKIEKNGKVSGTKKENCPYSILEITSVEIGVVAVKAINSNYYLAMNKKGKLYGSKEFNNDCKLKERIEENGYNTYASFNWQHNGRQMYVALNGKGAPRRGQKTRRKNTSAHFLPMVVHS
# [6] = system: glycogen synthase kinase-3 (GSK3A per assay name; protocol says GSK3B); experiment: GSK3 binders on small-molecule microarrays, primary screen, biochemical, small-molecule microarray, 635 nm fluorescence, GSK3A (AID 1103); conditions: small-molecule microarray binding, fluorescence 635 nm; higher = more signal; note: the record names both GSK3A and GSK3B
# [7] = target: Epidermal growth factor receptor (Homo sapiens) (UniProt P00533); experiment: EGFR binders on small-molecule microarrays, primary screen, biochemical, small-molecule microarray, 635 nm fluorescence (AID 1104); conditions: EGFR binding, higher = more signal;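 note: score merges 667 nm emission intensity with spot signal to noise over triplicate slides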
# Epidermal growth factor receptor (Homo sapiens), sequence (P00533 whole entry, looked up): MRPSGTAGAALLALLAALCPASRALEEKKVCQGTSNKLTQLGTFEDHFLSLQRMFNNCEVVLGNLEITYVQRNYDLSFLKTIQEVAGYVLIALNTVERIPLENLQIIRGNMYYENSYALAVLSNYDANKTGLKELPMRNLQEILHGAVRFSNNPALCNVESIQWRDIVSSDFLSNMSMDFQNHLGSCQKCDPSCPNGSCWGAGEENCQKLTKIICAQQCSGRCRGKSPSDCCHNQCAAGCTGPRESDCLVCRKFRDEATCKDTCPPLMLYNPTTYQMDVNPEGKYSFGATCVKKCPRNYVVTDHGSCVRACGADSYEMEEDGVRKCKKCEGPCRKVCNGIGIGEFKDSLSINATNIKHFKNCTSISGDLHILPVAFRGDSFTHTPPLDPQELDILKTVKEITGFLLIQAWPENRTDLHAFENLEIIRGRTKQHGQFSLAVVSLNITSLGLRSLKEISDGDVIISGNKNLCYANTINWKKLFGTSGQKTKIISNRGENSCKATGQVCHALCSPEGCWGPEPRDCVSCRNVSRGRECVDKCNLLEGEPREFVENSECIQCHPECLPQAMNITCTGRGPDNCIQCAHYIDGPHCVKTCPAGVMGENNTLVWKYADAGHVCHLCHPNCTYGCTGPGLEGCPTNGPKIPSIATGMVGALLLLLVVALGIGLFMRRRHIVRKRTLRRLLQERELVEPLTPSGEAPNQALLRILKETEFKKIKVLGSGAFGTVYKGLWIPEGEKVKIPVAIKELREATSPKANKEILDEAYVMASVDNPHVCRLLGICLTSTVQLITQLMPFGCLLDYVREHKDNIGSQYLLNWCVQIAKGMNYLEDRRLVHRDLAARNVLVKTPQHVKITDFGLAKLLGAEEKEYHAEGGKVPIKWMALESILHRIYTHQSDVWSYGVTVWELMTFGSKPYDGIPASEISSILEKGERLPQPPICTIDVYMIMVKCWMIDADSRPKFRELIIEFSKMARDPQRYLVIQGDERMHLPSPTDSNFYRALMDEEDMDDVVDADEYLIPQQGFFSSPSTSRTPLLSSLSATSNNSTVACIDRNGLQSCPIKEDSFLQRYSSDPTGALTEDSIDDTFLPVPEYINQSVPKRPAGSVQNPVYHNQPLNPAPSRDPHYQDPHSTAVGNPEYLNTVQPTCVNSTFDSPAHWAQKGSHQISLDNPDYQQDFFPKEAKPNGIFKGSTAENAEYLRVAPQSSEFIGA
# [8] = target: Follistatin-related protein 3 (Homo sapiens) (UniProt O95633); experiment: FSTL3 binders on small-molecule microarrays, primary screen, biochemical, small-molecule microarray, 635 nm fluorescence (AID 1105); conditions: FSTL3 binding, higher = more signal;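 note: score merges emission near 667 nm and signal to noise per printed spot across three slides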
# Follistatin-related protein 3 (Homo sapiens), sequence (O95633 whole entry, looked up): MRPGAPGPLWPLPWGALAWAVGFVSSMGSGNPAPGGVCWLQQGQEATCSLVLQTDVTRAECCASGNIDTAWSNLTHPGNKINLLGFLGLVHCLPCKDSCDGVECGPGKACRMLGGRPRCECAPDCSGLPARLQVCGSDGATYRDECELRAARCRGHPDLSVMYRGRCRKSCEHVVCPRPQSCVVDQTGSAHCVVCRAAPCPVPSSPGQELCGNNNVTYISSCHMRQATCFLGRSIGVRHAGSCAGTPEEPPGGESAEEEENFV
# [9] = target: Dickkopf-related protein 1 (Homo sapiens) (UniProt O94907); experiment: DKK1 binders on small-molecule microarrays, primary screen, biochemical, small-molecule microarray, 635 nm fluorescence scan (AID 1106); conditions: DKK1 binding, higher = more signal;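 note: score merges emission near 667 nm with signal to noise over three replicate slides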
# Dickkopf-related protein 1 (Homo sapiens), sequence (O94907 whole entry, looked up): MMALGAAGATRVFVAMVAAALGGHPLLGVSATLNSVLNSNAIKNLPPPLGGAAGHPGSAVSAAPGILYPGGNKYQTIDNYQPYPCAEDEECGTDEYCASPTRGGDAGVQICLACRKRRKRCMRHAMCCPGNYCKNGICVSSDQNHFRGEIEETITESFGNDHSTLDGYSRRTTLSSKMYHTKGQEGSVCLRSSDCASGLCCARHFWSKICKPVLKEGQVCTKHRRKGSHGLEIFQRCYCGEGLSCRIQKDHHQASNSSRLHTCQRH
# [10] = system: Inhibin beta A chain (activin A); experiment: INHBA (activin A) binders on microarrays, primary screen, biochemical, small-molecule microarray, 635 nm fluorescence scan (AID 1107); conditions: small-molecule microarray binding, higher = more signal;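 note: mouse activin A protein probed at 4.33 µg/mL on printed slides; score merges bound-protein fluorescence near 667 nm with spot signal-to-noise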
# [11] = system: Human papillomavirus type 1a protein E7 (residues 44-93); experiment: HPV1a E7 fragment binders on microarrays, primary screen, biochemical, small-molecule microarray, residues 44-93, 635 nm fluorescence (AID 1108); conditions: small-molecule microarray binding, fluorescence 635 nm; higher = more signal;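 note: E7 fragment applied at 1 µg/mL in TBST for 1 h at 4 C; score combines spot fluorescence with its signal to noise ratio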
# [12] = modulators of HCV replicon luciferase signal, primary screen, HCV replication inhibitor project, Huh7 cells, luciferase reporter (AID 1109); conditions: 48 h, higher = more signal;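 note: huh7 hepatoma cells harbouring a luciferase neomycin HCV replicon reporter; luciferase luminescence as measure of HCV replicon replication; test concentration not given here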
# [13] = target: Left-right determination factor 2 (Homo sapiens) (UniProt O00292); experiment: LEFTY2 binders on small-molecule microarrays, primary screen, biochemical, small-molecule microarray, 635 nm fluorescence scan (AID 1110); conditions: LEFTY2 binding, higher = more signal
# Left-right determination factor 2 (Homo sapiens), sequence (O00292 whole entry, looked up): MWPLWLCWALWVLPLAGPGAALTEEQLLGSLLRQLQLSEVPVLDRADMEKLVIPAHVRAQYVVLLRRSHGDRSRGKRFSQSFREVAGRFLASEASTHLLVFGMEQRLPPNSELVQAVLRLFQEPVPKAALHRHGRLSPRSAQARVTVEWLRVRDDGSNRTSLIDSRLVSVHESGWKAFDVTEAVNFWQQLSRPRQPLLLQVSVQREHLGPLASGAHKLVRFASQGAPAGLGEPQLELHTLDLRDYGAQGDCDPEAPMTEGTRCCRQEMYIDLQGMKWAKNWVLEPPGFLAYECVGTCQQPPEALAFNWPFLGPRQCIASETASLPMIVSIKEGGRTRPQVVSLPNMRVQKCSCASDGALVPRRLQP
# [14] = target: Calmodulin-1 (Homo sapiens) (UniProt P0DP23); experiment: CALM1 binders on microarrays, EGTA buffer, profiling panel, biochemical, small-molecule microarray, Cy5-labelled CALM1 (AID 1111); conditions: Cy5-CALM1 binding fluorescence, higher = more signal;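 note: labelled calmodulin applied in Tris saline Tween buffer holding calcium plus EGTA and DTT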
# [15] = target: Calmodulin-1 (Homo sapiens) (UniProt P0DP23); experiment: calcium-bound CALM1 binders on microarrays, profiling panel, artefact control for SMM control-protein annotation, biochemical, small-molecule microarray, Cy5-labelled CALM1, plus calcium (AID 1112); conditions: Cy5-CALM1 binding fluorescence, higher = more signal;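 note: score merges spot fluorescence with signal to noise from triplicate slides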
# [16] = small-molecule microarray binders of probe aWnt5a, primary screen, biochemical, biotinylated probe, 635/667 nm fluorescence (AID 1113); conditions: higher = more signal;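 note: score merges 667 nm fluorescence intensity with signal-to-noise per printed feature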
# [17] = small-molecule microarray binders of probe aShh, primary screen, biochemical, biotinylated probe, 635/667 nm fluorescence (AID 1114); conditions: higher = more signal;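 note: probe is biotin-labelled aShh protein from a stem cell growth factor screen; measures binding of labelled protein to compounds printed on the slide; score merges feature fluorescence at 667 nm with signal-to-noise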
# [18] = small-molecule microarray binders of probe aNog, primary screen, biochemical, biotinylated probe, 635/667 nm fluorescence (AID 1115); conditions: higher = more signal;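 note: probe is biotinylated aNog protein used at 0.15 µg/mL for 1 h at 4 C; z-score combines 667 nm fluorescence of each spot with its signal to noise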
# [19] = target: Torsin-1A-interacting protein 1 (Homo sapiens) (UniProt Q5JTV8); experiment: LAP1 binders from COS7 cell lysate, primary screen, small-molecule microarray, 635/667 nm fluorescence (AID 1116); conditions: COS7-hLAP1 lysate binding, 635 nm fluorescence, higher = more signal
# Torsin-1A-interacting protein 1 (Homo sapiens), sequence (Q5JTV8 whole entry, looked up): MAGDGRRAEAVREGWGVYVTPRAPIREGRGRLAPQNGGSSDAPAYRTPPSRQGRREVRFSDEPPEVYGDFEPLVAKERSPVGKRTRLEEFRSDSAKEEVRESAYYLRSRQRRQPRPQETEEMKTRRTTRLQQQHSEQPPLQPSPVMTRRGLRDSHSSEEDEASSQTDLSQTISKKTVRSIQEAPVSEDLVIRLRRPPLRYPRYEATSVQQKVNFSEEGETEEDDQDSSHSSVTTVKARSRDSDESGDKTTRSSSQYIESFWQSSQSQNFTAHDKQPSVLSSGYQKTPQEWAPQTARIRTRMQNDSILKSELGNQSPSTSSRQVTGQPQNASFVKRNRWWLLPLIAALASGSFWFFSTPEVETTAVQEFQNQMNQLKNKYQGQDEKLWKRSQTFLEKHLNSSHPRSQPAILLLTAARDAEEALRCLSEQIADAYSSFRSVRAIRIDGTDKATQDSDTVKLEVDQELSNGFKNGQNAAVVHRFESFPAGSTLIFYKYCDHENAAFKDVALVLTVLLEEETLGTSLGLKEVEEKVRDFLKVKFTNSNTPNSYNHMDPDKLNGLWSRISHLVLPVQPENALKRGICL
# [20] = target: Alpha-bungarotoxin (Bungarus multicinctus) (UniProt P60615); experiment: alpha-bungarotoxin binders on microarray, profiling panel, artefact control for SMM control protein annotation, biochemical, small-molecule microarray, Alexa647 label, 635/667 nm fluorescence (AID 1117); conditions: alpha-BTX-A647 binding fluorescence, higher = more signal
# Alpha-bungarotoxin (Bungarus multicinctus), sequence (P60615 whole entry, looked up): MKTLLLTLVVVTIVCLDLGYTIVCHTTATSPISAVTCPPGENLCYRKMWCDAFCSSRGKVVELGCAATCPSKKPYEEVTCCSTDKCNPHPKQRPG
SMILES,composite z-score [1],composite z-score [2],composite z-score [3],z-score [4],composite z-score [5],composite z-score [6],composite z-score [7],composite z-score [8],composite z-score [9],composite z-score [10],composite z-score [11],z-score [12],composite z-score [13],composite z-score [14],composite z-score [15],composite z-score [16],composite z-score [17],composite z-score [18],composite z-score [19],composite z-score [20]
NC(=O)NCC#Cc1ccc2c(c1)[C@]1(C(=O)N2)[C@H](c2ccc(O)cc2)N2[C@H](c3ccccc3)[C@H](c3ccccc3)OC(=O)[C@H]2[C@@H]1C(N)=O,0.855,0.431,0.55,-0.278 (inactive),-0.0652,-1.08,-0.341,-0.934,-0.343,0.286,-0.366,0.114,-0.749,-0.571,0.261,-0.185,0.0469,0.218,-0.757,0.387
COCCOC(=O)N1C(=O)[C@@]2(c3cc(C#CCCO)ccc31)[C@H](c1ccc(OCCO)cc1)N1[C@H](c3ccccc3)[C@H](c3ccccc3)OC(=O)[C@H]1[C@@H]2C(=O)N1CCc2cc(OC)c(OC)cc2C1,1.29,-0.0877,0.232,0.309 (inactive),1.16,1.31,0.58,0.882,0.582,0.413,1.39,-1.12,0.503,0.759,0.215,-0.124,-0.0904,0.0531,-0.0856,0.642
CCCC=C(CCC)[C@@H](NC(=O)Cc1ccccc1)c1ccc(C(=O)OC)cc1,0.599,1.52,1.17,0.797 (inactive),0.395,0.289,0.43,0.514,-0.285,1.26,1.08,-1.11,0.0461,1.22,0.499,0.748,2.15,1.79,-0.481,1.66
COCCOC(=O)N1C(=O)[C@@]2(c3ccccc31)[C@H](c1ccc(OCCO)cc1)N1[C@H](c3ccccc3)[C@H](c3ccccc3)OC(=O)[C@H]1[C@@H]2C(=O)NC[C@H](O)c1ccccc1,1.32,0.161,0.568,-0.353 (inactive),1.2,0.777,0.146,1.38,0.362,0.526,1.44,-1.95,0.0792,0.718,0.716,-0.0758,-0.141,0.554,0.839,1.92
C[C@H]1NC(=O)C([C@@H](C)OCc2ccccc2)NC(=O)[C@@]23C(=O)N[C@@H](Cc4ccccc4)C2[C@H](C)[C@@]2(C)O[C@H]2C3/C=C/CC/C=C/CNC1=O (stereo not given in full),-0.0404,0.0094,-0.298,-1.39 (inactive),0.365,-0.248,0.279,0.575,0.506,1.42,-0.165,-0.631,0.416,-0.377,-0.377,0.0919,0.0815,-0.37,0.26,0.421
CCCc1cc2c(n1Cc1ccc(OC)cc1)C(C)C1CN(C(=O)c3ccccc3)C(C)(C(=O)OC)C21 (stereo not given),0.862,1.27,1.59,-1.94 (inactive),0.303,0.482,-0.409,0.324,-1.71,1.43,0.247,-2.16,-0.307,2.6,1.42,0.157,0.686,1.26,2.19,2.52
[N-]=[N+]=NCc1ccccc1C[C@]1(C(=O)NCCN2CCOCC2)N=C(c2ccc(OCCCO)cc2)O[C@H]1c1ccccc1,1.69,0.103,0.826,-0.326 (inactive),1.04,1.28,-0.329,0.0637,-0.781,0.527,1.45,-2.64,-0.481,0.835,-0.401,0.0215,0.131,-0.465,1.46,1.16
CCCCCCC#C[Si](O[C@H](c1ccccc1)c1cn(Cc2cccc(Cl)c2)nn1)(C(C)C)C(C)C,1.11,-0.166,-0.287,-0.577 (inactive),0.155,0.57,0.269,0.309,0.0628,0.308,0.564,-0.775,0.198,-0.0008,-0.159,-0.124,-0.0035,-0.118,0.343,-0.0766
CC(C)CNC(=O)[C@@]1(c2ccc([N+](=O)[O-])cc2)CC(=O)N(C(C)C)[C@@H]1c1ccc(CO)cc1,0.832,-0.258,1.08,-0.372 (inactive),-1,-1.02,-0.362,-0.129,-1.59,0.07,0.212,-0.687,-1.53,-0.505,0.739,-0.12,-0.0738,-0.428,-0.534,-0.186
O=C1C[C@@](C(=O)O)(c2ccc([N+](=O)[O-])cc2)[C@@H](c2ccc(CO)cc2)N1CC12CC3CC(CC(C3)C1)C2,1.23,0.28,0.771,0.66 (inactive),1.18,0.386,0.259,0.554,-0.148,0.532,1.4,-1.94,0.408,1.09,0.472,-0.172,0.358,0.995,1.41,1.2

# From PubChem BioAssay
